Experimental data published in article PMC9911399, “Two distinct binding modes provide the RNA-binding protein RbFox with extraordinary sequence specificity”.
Positions count from the first letter of the chain named. Whole data set: some 16,000 sequences, median “ka relative to ugcaugu” near 0.0091, cut for the highest 2% near 0.032. Only a selection was taken, and the highest values are over-represented in it overall.

T1: RBFOX1 RRM (Homo sapiens, UniProt Q9NWB1 109-208)
T1 sequence: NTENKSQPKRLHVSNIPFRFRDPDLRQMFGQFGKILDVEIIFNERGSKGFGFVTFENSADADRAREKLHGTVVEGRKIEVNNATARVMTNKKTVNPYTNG

B1: CAACUCA (DNA:RNA)
RNA: GGGAGACCGGAAUUCAGAUUGUCCCAACUCAUUAAAUCCCGUCGUAGCCACCA
DNA 1: CAATCTGAATTCCGGTCTCCC
DNA 2: TGGTGGCTACGACGGGATT
B2: GAUCAAG (DNA:RNA)
RNA: B1 RNA with C25G, A27U, U29A, C30A, A31G
DNA 1: CAATCTGAATTCCGGTCTCCC
DNA 2: TGGTGGCTACGACGGGATT
B3: CAUAUGA (DNA:RNA)
RNA: B1 RNA with A27U, C28A, C30G
DNA 1: CAATCTGAATTCCGGTCTCCC
DNA 2: TGGTGGCTACGACGGGATT
B4: ACAUCGA (DNA:RNA)
RNA: B1 RNA with C25A, A26C, C28U, U29C, C30G
DNA 1: CAATCTGAATTCCGGTCTCCC
DNA 2: TGGTGGCTACGACGGGATT
B5: AUUACAG (DNA:RNA)
RNA: GGGAGACCGGAAUUCAGAUUGUCCAUUACAGUUAAAUCCCGUCGUAGCCACCA
DNA 1: CAATCTGAATTCCGGTCTCCC
DNA 2: TGGTGGCTACGACGGGATT
B6: GUCGCUU (DNA:RNA)
RNA: B5 RNA with A25G, U27C, A28G, A30U, G31U
DNA 1: CAATCTGAATTCCGGTCTCCC
DNA 2: TGGTGGCTACGACGGGATT
B7: CGCUGCA (DNA:RNA)
RNA: B1 RNA with A26G, A27C, C28U, U29G
DNA 1: CAATCTGAATTCCGGTCTCCC
DNA 2: TGGTGGCTACGACGGGATT
B8: GCCUGCC (DNA:RNA)
RNA: B1 RNA with C25G, A26C, A27C, C28U, U29G, A31C
DNA 1: CAATCTGAATTCCGGTCTCCC
DNA 2: TGGTGGCTACGACGGGATT
B9: ACCUGCA (DNA:RNA)
RNA: B1 RNA with C25A, A26C, A27C, C28U, U29G
DNA 1: CAATCTGAATTCCGGTCTCCC
DNA 2: TGGTGGCTACGACGGGATT
B10: GUCCGCC (DNA:RNA)
RNA: B1 RNA with C25G, A26U, A27C, U29G, A31C
DNA 1: CAATCTGAATTCCGGTCTCCC
DNA 2: TGGTGGCTACGACGGGATT
B11: GCCUGCG (DNA:RNA)
RNA: B5 RNA with A25G, U26C, U27C, A28U, C29G, A30C
DNA 1: CAATCTGAATTCCGGTCTCCC
DNA 2: TGGTGGCTACGACGGGATT
B12: GCCUGCA (DNA:RNA)
RNA: B1 RNA with C25G, A26C, A27C, C28U, U29G
DNA 1: CAATCTGAATTCCGGTCTCCC
DNA 2: TGGTGGCTACGACGGGATT
B13: CUGUAGC (DNA:RNA)
RNA: B5 RNA with A25C, U27G, A28U, C29A, A30G, G31C
DNA 1: CAATCTGAATTCCGGTCTCCC
DNA 2: TGGTGGCTACGACGGGATT
B14: CGCACUC (DNA:RNA)
RNA: B5 RNA with A25C, U26G, U27C, A30U, G31C
DNA 1: CAATCTGAATTCCGGTCTCCC
DNA 2: TGGTGGCTACGACGGGATT
B15: AAGUAUU (DNA:RNA)
RNA: B5 RNA with U26A, U27G, A28U, C29A, A30U, G31U
DNA 1: CAATCTGAATTCCGGTCTCCC
DNA 2: TGGTGGCTACGACGGGATT
B16: CCUAUCU (DNA:RNA)
RNA: B1 RNA with A26C, A27U, C28A, A31U
DNA 1: CAATCTGAATTCCGGTCTCCC
DNA 2: TGGTGGCTACGACGGGATT
B17: UCGUAUU (DNA:RNA)
RNA: GGGAGACCGGAAUUCAGAUUGUCCUCGUAUUUUAAAUCCCGUCGUAGCCACCA
DNA 1: CAATCTGAATTCCGGTCTCCC
DNA 2: TGGTGGCTACGACGGGATT
B18: AAACUUG (DNA:RNA)
RNA: B1 RNA with C25A, C30U, A31G
DNA 1: CAATCTGAATTCCGGTCTCCC
DNA 2: TGGTGGCTACGACGGGATT
B19: CUCACCC (DNA:RNA)
RNA: B5 RNA with A25C, U27C, A30C, G31C
DNA 1: CAATCTGAATTCCGGTCTCCC
DNA 2: TGGTGGCTACGACGGGATT
B20: AACGCAA (DNA:RNA)
RNA: B5 RNA with U26A, U27C, A28G, G31A
DNA 1: CAATCTGAATTCCGGTCTCCC
DNA 2: TGGTGGCTACGACGGGATT

Target: T1, RBFOX1 RRM
Assay: EMSA; HiTS-Eq, 1 nM pool, 10 min; buffer printed only for the single-RNA assays: 10 mM Tris pH 7.5, 150 mM NaCl, 3.4 mM EDTA, 0.001% NP-40, 30 C
Conditions: tags: His6 N-terminal (pET28a); label: 5' 32P
Method in brief: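 Purified wild-type or mutant RbFox RRM at increasing concentrations was equilibrated with 1 nM of 5′-radiolabelled RNA carrying 7 randomized nucleotides for 10 min in 50 µL. Unbound RNA was separated by 8% native PAGE and sequenced. Relative association constants came from read-count changes of each RNA species compared with the control reaction, normalised to the cognate motif.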

Row | Binder | binding signal
1 | B1 | 0.0014 KA relative to UGCAUGU
2 | B2 | 0.0079 KA relative to UGCAUGU
3 | B3 | 0.00465 KA relative to UGCAUGU
4 | B4 | 0.00224 KA relative to UGCAUGU
5 | B5 | 0.0056 KA relative to UGCAUGU
6 | B6 | 0.0147 KA relative to UGCAUGU
7 | B7 | 0.0198 KA relative to UGCAUGU
8 | B8 | 0.0261 KA relative to UGCAUGU
9 | B9 | 0.0144 KA relative to UGCAUGU
10 | B10 | 0.0105 KA relative to UGCAUGU
11 | B11 | 0.0321 KA relative to UGCAUGU
12 | B12 | 0.0378 KA relative to UGCAUGU
13 | B13 | 0.0127 KA relative to UGCAUGU
14 | B14 | 0.00942 KA relative to UGCAUGU
15 | B15 | 0.0026 KA relative to UGCAUGU
16 | B16 | 0.00242 KA relative to UGCAUGU
17 | B17 | 0.00649 KA relative to UGCAUGU
18 | B18 | 0.0047 KA relative to UGCAUGU
19 | B19 | 0.00285 KA relative to UGCAUGU
20 | B20 | 0.00455 KA relative to UGCAUGU
